Screening results (PubChem)
KCNQ2 pot: KCNQ2 (rat) channel potentiation | 310,000 tested, 0.54% active | CHO-K1 KCNQ2, FluxOR thallium flux fluorescence; active compounds read high | B-score at 10 µM;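 active means fluorescence ratio B-score at least 3 SD of library B-scores, with initial fluorescence B-score within 3 of them, cut at about 5.3 in these data; same plate scores as AID 2156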;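 further: B-score of peak minus minimum over baseline fluorescence ratio after K+ and Tl+ stimulus; positive B-score means potentiation of KCNQ2 with more thallium influx and brighter signal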
KCNQ2 inh: blocks the rat KCNQ2 potassium channel; CHO-K1 KCNQ2, FluxOR thallium flux, 20 min; active compounds read low; B-score at 10 µM; 310,000 tested, 1.1% active; O88943;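 active means fluorescence ratio B-score at most minus 3 library SDs, with starting brightness B-score within 2 library SDs, cut at about -5.5 in these data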
KCNQ2 inh conf: rat KCNQ2 channel inhibition, confirmatory screen; shares compounds with KCNQ2 inh; KCNQ2-expressing cells, thallium flux; active compounds read low; activity change, negative = inhibition, % at 10 µM; 1,000 tested, 57% active; AID 493025;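 further: 0% = vehicle wells and values are ratio percent relative to vehicle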
KCNQ1 spec: human KCNQ1 activity in KCNQ2 inhibitor specificity screen. 1,000 tested, 15% active. activity change, negative = inhibition, % at 10 µM. KCNQ1-expressing cells, FluxOR thallium flux fluorescence; active compounds read low. shares compounds with KCNQ2 inh;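 active means activity change at least 3 SD of negative controls below their mean in both duplicate wells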;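 further: CHO cells stably transfected with KCNQ1 and depolarized by potassium stimulus; peak minus minimum fluorescence over baseline after thallium addition; 0% = vehicle negative control and -100% = blank without thallium stimulus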
Target sequence (P51787 whole entry, looked up): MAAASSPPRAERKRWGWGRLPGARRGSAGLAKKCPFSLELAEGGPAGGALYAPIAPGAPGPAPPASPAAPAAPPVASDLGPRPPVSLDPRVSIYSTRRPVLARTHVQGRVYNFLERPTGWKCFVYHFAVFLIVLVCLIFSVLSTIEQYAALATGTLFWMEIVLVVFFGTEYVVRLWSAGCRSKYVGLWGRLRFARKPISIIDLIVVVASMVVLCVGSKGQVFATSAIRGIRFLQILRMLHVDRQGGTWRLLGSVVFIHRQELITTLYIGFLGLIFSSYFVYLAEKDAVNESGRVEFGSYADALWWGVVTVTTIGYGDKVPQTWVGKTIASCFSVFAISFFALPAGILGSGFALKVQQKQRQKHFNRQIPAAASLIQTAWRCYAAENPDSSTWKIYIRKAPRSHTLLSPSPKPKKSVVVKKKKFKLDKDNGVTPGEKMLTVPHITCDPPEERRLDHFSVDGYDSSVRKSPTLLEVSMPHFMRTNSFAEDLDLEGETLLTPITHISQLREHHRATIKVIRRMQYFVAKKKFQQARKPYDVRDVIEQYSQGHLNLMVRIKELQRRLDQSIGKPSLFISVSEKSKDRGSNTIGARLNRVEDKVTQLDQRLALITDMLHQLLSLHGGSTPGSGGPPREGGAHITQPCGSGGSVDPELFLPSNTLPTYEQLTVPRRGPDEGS
CHO parental ctr: counter-screen for KCNQ2 inhibitors: effect in parental CHO cells | shares compounds with KCNQ2 inh | thallium flux counter-screen; active compounds read low | AID 493029 | activity change, % at 10 µM | 1,000 tested, 14% active;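 further: 0% = vehicle negative controls with stimulus buffer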
KCNQ2 inh confirm: blocks rat KCNQ2 current in automated patch clamp. AID 588531. shares compounds with KCNQ2 inh. 550 tested, 49% active. calls only at 10 µM. KCNQ2-expressing cells
* = called active by the depositor; i = inactive; . = no result given; + = active, no number. Most compounds without a hit are left out; they make up all but 1.6% or so of the library. Unless noted, how the calls were made is not given here.

SMILES	KCNQ2 pot	KCNQ2 inh	KCNQ2 inh conf	KCNQ1 spec	CHO parental ctr	others
CC(C)(C)n1nnnc1C(c1ccc(C#N)cc1)N1CCCC2(CCCCC2)C1 (stereo not given)	-7.1	-7.1*	-37%*	-38%*	-37%*	KCNQ2 inh confirm=i
CSC1=C(C#N)C(=O)NC(c2ccc(Cl)cc2)S1 (stereo not given)	0.92	i	.	.	.
CCCSCCCNC(=O)Cn1c(=O)c2cccn2c2ccccc21	.	i	.	.	.
CSCCC(NC(=O)c1ccc(Cl)cc1)C(=O)OCC(=O)Nc1cc(Cl)ccc1C (stereo not given)	-6.8	-6.8*	-26%*	i	i	KCNQ2 inh confirm=+
CCN1CCN(S(=O)(=O)c2ccc(Cl)c(C(=O)Nc3cc(Cl)ccc3N3CCOCC3)c2)CC1	-6.7	-6.7*	i	i	i
CC(C)(C)c1cc(Cl)ccc1OCCn1ccnc1	0.35	i	.	.	.
COc1ccccc1CNC(=O)C1=C(C)C(=O)OC12CCC(C)CC2 (stereo not given)	.	i	.	.	.
CN1/C(=C\C(=O)Nc2cccc(Cl)c2)C(C)(C)c2ccccc21	-7.1	-7.1*	-20%*	i	i	KCNQ2 inh confirm=i
COc1ccc(-c2noc(-c3ccccc3-c3ccccc3)n2)cc1OC	-8.9	-8.9*	i	i	i
COc1cccc(-c2cc(C(=O)Nc3ccccc3)c3ccccc3n2)c1	-9.1	-9.1*	i	i	i
CC1CCc2c(sc(NC(=O)c3cccs3)c2C(=O)O)C1 (stereo not given)	2	i	.	.	.
Clc1ccc(CN(Cc2ccccc2)C(c2cccs2)c2nnnn2C2CCCC2)cc1 (stereo not given)	.	i	.	.	.
CN(CCCC(=O)N1CCCC(C(N)=O)C1)S(=O)(=O)c1ccc(F)cc1 (stereo not given)	0.12	i	.	.	.
O=C(c1ccc(F)cc1)C1CCN(C(=O)c2ccccc2F)CC1	0.55	i	.	.	.
CCn1cc(C(=O)N[C@@H](CCSC)C(=O)NCCN2CCOCC2)c(=O)c2cc3c(cc21)OCO3	.	i	.	.	.
OC(CNCc1ccccn1)c1ccccc1 (stereo not given)	0.24	i	.	.	.
O=[N+]([O-])c1cccc(/C=N\N2CCN(Cc3ccccc3Cl)CC2)c1	-7.3	-7.3*	i	i	i
COc1ccc(O)c(CNc2ccccc2F)c1	.	i	.	.	.
CCN(CC(=O)Nc1c(F)cccc1F)C(=O)CSc1nc(C)cc(C)n1	0.36	i	.	.	.
COC(=O)C1=CN(c2cccc(Cl)c2)C=C(C(=O)OC)C1c1cccc(OC)c1	.	i	.	.	.
O=c1c2cc(Cl)ccc2[nH]c(=S)n1Cc1ccco1	.	i	.	.	.
O=[N+]([O-])c1ccc(S(=O)(=O)Nc2ccccn2)cc1	.	i	.	.	.
COc1ccc(-c2cc(C(=O)Nc3cccc(Cl)c3)no2)cc1	.	i	.	.	.
COc1ccccc1C(=O)Nc1ccncc1	.	i	.	.	.
CC1=NN(C(=O)COc2ccccc2C)C(O)(c2ccc(Cl)cc2)C1 (stereo not given)	-8.1	-8.1*	-24%*	i	i	KCNQ2 inh confirm=+
SMILES	KCNQ2 pot	KCNQ2 inh	KCNQ2 inh conf	KCNQ1 spec	CHO parental ctr	others
CCc1ccc(-c2nc(CN3CCC(C(=O)NCc4ccccc4OC)CC3)c(C)o2)cc1	.	i	.	.	.
Cc1nnsc1C(=O)N1CCCC(N2CCN(c3ccc(F)cc3)CC2)C1 (stereo not given)	0.16	i	.	.	.
Cc1sc2nc(CN3CCN(c4ccc(O)cc4)CC3)[nH]c(=O)c2c1C	0.07	i	.	.	.
Cc1ccc(N(CC(=O)NC2CCCC2)C(=O)CNC(=O)c2cccs2)cc1F	0.4	i	.	.	.
Cc1ccc(N(C(=O)c2csnn2)C(C(=O)NC2CCCCC2)c2ccccn2)cc1C (stereo not given)	0.43	i	.	.	.
CC(=O)C1=C(c2ccccc2)NC(=O)NC1c1ccccc1 (stereo not given)	0.49	i	.	.	.
CN1/C(=C\C=C(/C#N)C(=O)Nc2ccc(Cl)cc2)C(C)(C)c2ccccc21	.	i	.	.	.
COc1ccc(N(CC(=O)N2CCc3ccccc3C2)S(=O)(=O)c2ccccc2)cc1	.	i	.	.	.
CCN(CC)C(=O)c1cc2c(=O)c3cc(Cl)ccc3oc2nc1C	-7.4	-7.4*	-28%*	i	i	KCNQ2 inh confirm=+
CCOc1ccc(NC(=O)c2ccc(F)cc2F)cc1	0.1	i	.	.	.
CCOC(=O)N1C/C(=C\c2ccccc2)C(=O)/C(=C/c2ccccc2)C1	-6.9	-6.9*	-33%*	i	i	KCNQ2 inh confirm=i
COc1ccccc1/C=C/CN1CCCC(CO)(Cc2cccc(Cl)c2)C1 (stereo not given)	.	i	.	.	.
Cc1ccc(C)c(NS(=O)(=O)c2cc3c4c(c2)CC(=O)N4CCC3)c1	.	i	.	.	.
Cc1cc2nnc(SCC(=O)NC3CCCCC3)n2c(N)n1	0.17	i	.	.	.
Cc1cc(OCC(=O)N(C)C2CCCCC2)cc(C)c1Cl	-7.4	-7.4*	-43%*	-46%*	-38%*	KCNQ2 inh confirm=+
CC1CCCC(C)N1C(=O)COC(=O)CCC1CCCC1 (stereo not given)	.	i	.	.	.
COc1ccc(CNCC(O)(c2ccc(Cl)cc2)c2ccc(Cl)cc2)cc1	-7.7	-7.7*	i	i	i
Cc1cc(CN2CCOCC2)c(O)c(C2(C)CCCCC2)c1	-7.2	-7.2*	-19%*	i	i	KCNQ2 inh confirm=i
O=C(NCCC(=O)N(CCc1ccccc1)Cc1ccccc1)c1ccc(Br)cc1	-9.2	-9.2*	-18%*	i	i	KCNQ2 inh confirm=i
O=C(NCC(c1ccco1)N1CCc2ccccc2C1)C(=O)Nc1ccccc1F (stereo not given)	-7	-7*	-26%*	i	i	KCNQ2 inh confirm=i
COc1cc(NC(=O)c2cc(C)nc3ccccc23)cc(OC)c1OC	.	i	.	.	.
Cc1c(C)n(C(=O)CN2CCC(C(N)=O)CC2)c2ccccc12	.	i	.	.	.
Cc1ccc2nc(-c3ccccc3)cc(C(=O)N3CC(C)OC(C)C3)c2c1 (stereo not given)	-9.3	-9.3*	-30%*	i	i	KCNQ2 inh confirm=+
COc1cccc(O)c1CN1CCC(n2nccc2NC(=O)c2ccc3c(c2)OCO3)CC1	0.63	i	.	.	.
O=C(c1ccccc1F)N1CCCC(C(=O)N2CCc3ccccc3C2)C1 (stereo not given)	.	i	.	.	.
SMILES	KCNQ2 pot	KCNQ2 inh	KCNQ2 inh conf	KCNQ1 spec	CHO parental ctr	others
CCn1ccnc1CNC(=O)c1ccc2oc(C(C)C)nc2c1	0.93	i	.	.	.
COc1ccc(/C=C/C(=O)Nc2ccccc2C(=O)N2CCCC2)cc1	.	i	.	.	.
COc1cc(CNCCO)cc(Cl)c1OCc1ccc(Cl)cc1Cl	-9.8	-9.8*	-41%*	-31%*	-31%*	KCNQ2 inh confirm=i
O=C(NCC(=O)N1CCCC(C(F)(F)F)C1)c1ccc2ccccc2c1 (stereo not given)	-6.9	-6.9*	i	i	i
O=C(OCC(=O)N(CCc1ccccc1)Cc1ccccc1)c1ccccc1O	-7.2	-7.2*	i	i	i
O=C(Nc1ccncc1)c1cc(-c2cccc(Br)c2)nc2ccccc12	0.09	i	.	.	.
